Experimental findings from PubChem BioAssay (NCI) are described below.

Values joined by “and” are separate entries in the source; they are usually repeats but may differ in a detail not shown here. Equal values may be shown once. The panel holds about 83,000 compounds, 20% with a hit somewhere; the sample as a whole holds those more often.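 Plates (96-well) were seeded with cells, treated with compound at one concentration, and incubated for 48 hours before percent growth was determined.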 Values without a mark were called inactive. Active and inactive are the calls of the source. How the source made its calls: active means growth percent below 10; inactive means the rest.

This test has as its system MDA-MB-468 breast. In words: NCI-60 one-dose screen, 48 h (100 = growth as untreated, 0 = no growth, -100 = all killed). As to conditions: 10 µM unless noted.
In the case of `CCOC(=O)c1c(/C=C/C(=O)O)nc2ccccc2c1/C=C/c1ccccc1`, the growth was 7.2% (active). Then `COc1ccc(OC)c(NC(=O)/C(C#N)=C/c2ccco2)c1`, with 85.2%; and `CC(Sc1nc2sc3c(c2c(=O)n1-c1ccc(Cl)cc1)CCCC3)C(=O)Nc1nc(-c2ccc(Br)cc2)cs1` (stereo not given), with 105%. To `CC(=O)c1cc(C(=O)c2ccc3c(c2)Sc2ccccc2N3)c2c(C)cc(C)cn12` belongs 14%. For the compound `O=C(Nc1ccc(-n2ccc3c(NC(=O)c4ccccc4)nccc32)cc1)Nc1ccc(Cl)c(Cl)c1`, the growth is -90.1% (active). Turning to `NCc1c(O)ccc2ccccc12`, the growth is 93.9%. To `CC1(C)CC[C@]2(C(=O)O)CC[C@]3(C)C(=CC[C@@H]4[C@@]5(C)Cc6c([nH]c7ccccc67)C(C)(C)[C@@H]5CC[C@]43C)[C@@H]2C1` belongs 53.4%; to `O=C(c1ccc(Cl)cc1)c1ccc(Cl)cc1`, 97.2%.

For `O=C(c1cc2ccccc2o1)c1nn(-c2ccccc2)/c(=N/N=Cc2cn(-c3ccccc3)nc2-c2cc3ccccc3oc2=O)s1`, the growth was 105%. Then `O=C(Cn1cc(COc2ncnc3c2cnn3-c2ccccc2)nn1)Nc1ccccn1`, with 97.7%; and `COc1ccc(S(=O)(=O)N2CCN(c3cc4c(cc3F)c(=O)c(C(=O)O)cn4C3CC3)CC2)c(OC)c1`, with 86.4%; and `COc1cc(C(=O)c2cc(C)c3[nH]c4ccc(O)cc4c3c2C)cc(OC)c1OC`, with -22.7% (active). Then `CSc1ccc2c(c1)C(N1CCN(C)CC1)Cc1ccccc1S2` (stereo not given), with -66.4% (active); and `CCOC(=O)c1c2c(n3ccc(NC(=O)OC(C)(C)C)cc13)C(=O)c1ncccc1C2=O`, with -29% (active); and `OCCCCc1nccc2c1[nH]c1ccccc12`, with 92.9%.

Take `O=C(Nc1ccc(I)cc1)c1cccc([N+](=O)[O-])c1O`: the growth was 2.17% (active). Then `CCOC(=O)Nc1ccc2c(c1)/C(=N\NC(=S)NC)c1ccccc1-2`, with 86.8%; and `COC(=O)/C=C/c1cc(O)c2c(c1)C(C(=O)OC)C(c1ccc(O)c(O)c1)O2` (stereo not given), with 27.3% and 17.6%; and `NS(=O)(=O)c1ccc(NC2=C(Cl)C(=O)c3ccccc3C2=O)cc1`, with -67% (active). Turning to `CO/N=C/C=C\C(=O)N/C=C/C[C@H]1/C=C/[C@H](O)/C=C\C=C\c2cccc(O)c2C(=O)O1`, the growth is 59.1% and 46.3%.

`COc1ccc(Cn2c(SC)nc(=O)n(Cc3ccc(Cl)cc3)c2=O)cc1`: the growth was 107%. As for `COc1ccc(NNS(=O)(=O)O)cc1`, the growth was 99.3%. Then `C=C1C(=O)O[C@H]2[C@H]1CC/C(Cn1cc(-c3ccsc3)nn1)=C\CC[C@@]1(C)O[C@@H]21`, with -56.8% (active); and `N#Cc1c(-c2ccccc2)cc(-c2ccccc2)n(CCCCC(=O)NO)c1=O`, with 20%. For the compound `CC(=O)c1sc(-c2ccc(F)cc2)cc1O`, the growth was 111%.

As for `O=C(c1ccccc1)c1cccc(C(Br)Br)c1`, the growth was 92.5%. Regarding `COc1cc2cc(Oc3ccc(NC(=O)c4cccc(C(F)(F)F)c4)cc3)c(C)nc2cc1OCCN1CCCCC1`, the growth is 37.6%. Take `Cc1ccc(NC(=O)Cn2nncc2CN2C(=O)CSC2=O)cc1C`: the growth was 95.5%. Then `Cc1ccc(C)c2c1SC1=NNC(Oc3ccc(Cl)cc3)=C(C#N)C(=N)N12`, with 118%.

Take `CCCn1cnc2c(c1=N)C(c1ccc(Cl)cc1)c1sc3c(C)cccc3c1O2` (stereo not given): the growth is 30.9%. Then `Fc1ccc(Oc2ccc(Nc3ncnc4onc(-c5ccccc5)c34)cc2)cc1`, with 101%; and `Oc1ccccc1-c1nnc(SCc2ccc(O)c3ncccc23)n1-c1ccccc1`, with 0.833% (active); and `C=C(C)C(=O)O[C@H]1C[C@@]2(C)OC(=CC2=O)[C@H](C)[C@H](O)[C@H]2OC(=O)C(=C)[C@@H]21`, with 24.7%. Regarding `CCOC(=O)N1C/C(=C/c2ccc(F)cc2)C(=O)/C(=C/c2ccc(F)cc2)C1`, the growth is -55.6% (active). In the case of `O=Cc1ccc(O)c2ncccc12`, the growth is 27.4%. For the compound `CC/C(=C(/c1ccc(OCCN(C)C)cc1)c1ccc(OC(=O)CCCCCCCCC(=O)c2c(C)[nH]c(/C=C3\N=C(c4ccc[nH]4)C=C3OC)c2C)cc1)c1ccccc1`, the growth is 53.4%. Then `COc1ccc2c(c1)O/C(=C\c1ccc([N+](=O)[O-])s1)C2=O`, with -1.9% (active). To `O=C1/C=C/[C@@H](O)[C@@H]2C[C@@H](O)C[C@H]2/C=C/CCC[C@@H](C(F)(F)F)O1` belongs -40.7% (active); to `N#Cc1c(-c2ccc(Cl)cc2)csc1NC(=O)Nc1cccc(C(F)(F)F)c1`, 7.03% (active); to `Nc1nc(N)c2cc(Sc3cccc(C(F)(F)F)c3)ccc2n1`, -4.8% (active).
